Among all 100,000 compounds or so, about 930 (0.93%) were called active. No stated cut-off is given here; in the data, active means inhibition mostly above about 56% (no sharp cut-off); inactive means mostly below about 77%. Shown is part of a subset that was picked to be rich in actives.

In the test the target is Salicylate synthase (Mycobacterium tuberculosis (strain CDC 1551 / Oshkosh)) (UniProt P9WFX0). Description: inhibitors of M. tuberculosis MbtI – biochemical, fluorescence intensity, primary screen (AID 493033). Particulars: purified MbtI enzyme, fluorescence intensity read-out, stronger effect = higher value, concentration not given here.
Sequence of Salicylate synthase (Mycobacterium tuberculosis (strain CDC 1551 / Oshkosh)) (P9WFX0 whole entry, looked up): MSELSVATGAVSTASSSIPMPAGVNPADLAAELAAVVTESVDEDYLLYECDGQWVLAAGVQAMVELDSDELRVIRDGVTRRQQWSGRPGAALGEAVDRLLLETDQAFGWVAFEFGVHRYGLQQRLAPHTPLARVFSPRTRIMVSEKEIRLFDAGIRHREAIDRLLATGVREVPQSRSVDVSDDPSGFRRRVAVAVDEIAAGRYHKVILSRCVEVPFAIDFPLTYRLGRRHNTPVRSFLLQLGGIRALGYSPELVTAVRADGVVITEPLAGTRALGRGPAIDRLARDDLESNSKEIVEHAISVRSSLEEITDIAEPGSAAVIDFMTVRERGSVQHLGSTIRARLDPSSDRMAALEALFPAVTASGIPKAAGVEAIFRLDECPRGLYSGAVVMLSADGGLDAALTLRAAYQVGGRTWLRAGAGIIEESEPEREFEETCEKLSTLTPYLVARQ
Take `CCCCS(=O)(=O)N(O)c1ccc(Cl)cc1`: the inhibition was 84.8% (active).
Consider `CCN(CC)c1ccc(-n2nc3cc(C)c(NC(C)=O)cc3n2)cc1`, for which the inhibition was 88.6% (inactive).
With `CCOc1cccc2sc(NC(C)=O)nc12`, the inhibition was 17.4% (inactive).
As to `CC(C)NC(=O)CSc1nc(-c2ccccc2)cn1N`, the inhibition was 11.2% (inactive).
Next, `COc1cccc(N2C(=O)/C(=C/c3ccsc3)C(=O)NC2=S)c1`: 29.9% (inactive); `CCOC(=O)C1=C(C)NC(C)=C(C(=O)OCC)C1C(=O)OCc1cc(=O)n2cc(C)ccc2n1`: -9.2% (inactive).
Consider `Cc1ccc(NC(=O)CN2C(=O)OC(C)(C)C2(C)O)cc1` (stereo not given), for which the inhibition is -10% (inactive).
Next, `Oc1c(C(c2cccnc2)N2CCOCC2)ccc2cccnc12` (stereo not given): 91.7% (active).
To `CC(C)Cn1nccc1N` belongs -12% (inactive).
To `COc1ccc(OC)c(NC(=O)CC(Cc2ccccc2OC)C(=O)O)c1` (stereo not given) belongs 2.1% (inactive); to `CCN1CCN(CCCNC(=S)Nc2ccc3nc(N4CCN(CC)CC4)cc(C)c3c2)CC1`, 35.8% (inactive); to `c1ccc(Nc2nncs2)cc1`, 12.9% (inactive).
`CCOC(=O)Cc1n[nH]c(=S)n1C1CCCC1`: the inhibition was 13.4% (inactive).
Consider `CCOC(=O)c1oc2ccccc2c1CN1c2cccc3cccc(c23)S1(=O)=O`, for which the inhibition was -5.65% (inactive).
To `Cc1ccc(NC(=S)Nc2ccc(C)cc2)cc1` belongs 56.7% (active); to `CCc1ccc(N/N=C(\C#N)C(=O)N2CCN(C)CC2)cc1`, 6% (inactive).
With `COc1cc(NS(=O)(=O)c2cc(C)c(Cl)cc2C)c(C(=O)O)cc1OC`, the inhibition was -26.2% (inactive).
To `COc1cccc(N2C(=O)C=CC2=O)c1` belongs 98.8% (active).
As to `CC(C)Cn1c(SCc2nnc(-c3ccccc3)o2)nnc1-c1ccccc1F`, the inhibition is -1.55% (inactive).
Next, `O=C(CSc1ccc2ccccc2c1)N1CCN(C(=O)c2ccco2)CC1`: -5.25% (inactive).
Next, `c1ccc(OCc2nc(-c3ccccn3)n[nH]2)cc1`: 4.2% (inactive); `COC(=O)c1ccc(N)cc1`: 16.6% (inactive).
Next, `Cc1onc(-c2ccccc2)c1C(=O)NNc1ccc(C(C)(C)C)cc1`: 3.55% (inactive).
Regarding `CCOc1ccc(OCCBr)cc1`, the inhibition is -5.55% (inactive).
Next, `CNC(=O)Cc1nnc(-c2ccc(C)cc2)o1`: -6.1% (inactive); `CCCCSC1=NC(C)(C)Nc2ccccc21`: -13.3% (inactive).
Take `COC(=O)c1ccc(CSCC(=O)Nc2ccc(C)c(C)c2)o1`: the inhibition is -3.9% (inactive).
Next, `Cc1cc(C)n(CCCN)n1`: -3.05% (inactive); `S=c1ccc2ccccc2[nH]1`: 82.2% (active); `Cc1csc(NC(=O)C2CCC(CNS(=O)(=O)c3cccc4nsnc34)CC2)n1` (stereo not given): -0.3% (inactive).
Next, `CC(C)Sc1n[nH]c(=S)n1N`: 98.2% (active); `O=C(COC(=O)/C=C/c1cccs1)Nc1ncc(Br)s1`: 0.8% (inactive); `CC1CCCCC1NC(=O)COc1ccc(C#N)cc1` (stereo not given): -7.1% (inactive).
To `N#CC(C#N)=CNCCc1ccncc1` belongs -4.8% (inactive); to `FC(F)(F)c1cccc(-n2c(-c3ccncc3)n[nH]c2=S)c1`, 6% (inactive); to `CCn1c(C(C)C)n[nH]c1=S`, 2.75% (inactive).
As to `OC1CCN(C(=S)Nc2ccccc2)CC1`, the inhibition is -8.65% (inactive).
Next, `O=C(CSc1ccc(Br)cc1)c1ccco1`: 55.8% (active); `COc1ccc(C#N)cc1`: -8.8% (inactive).
To `NS(=O)(=O)c1ccc(CCNC(=O)CN2CC(=O)Nc3ccccc32)cc1` belongs 14.2% (inactive).
To `Cn1ncc2c(NCc3cccnc3)ncnc21` belongs 0.9% (inactive).
As to `O=C(CCn1c(=O)oc2ccccc21)Sc1ccc(C(F)(F)F)cc1`, the inhibition was 70.7% (active).
With `Cc1ccc(Sc2c(C)[nH]n(-c3ccccc3)c2=O)cc1`, the inhibition was -4.4% (inactive).
`CC1=NOC(=O)C1C(c1cccc(Br)c1)c1c(C)[nH]n(-c2ccccc2)c1=O` (stereo not given): the inhibition is 98.3% (active).
Next, `CCS(=O)(=O)Nc1ccc(Cl)cn1`: 89.8% (inactive).
To `Cc1nc(Cc2nnc(SC/C(O)=C(\C#N)c3nc4ccccc4[nH]3)o2)cs1` belongs 25.6% (inactive); to `COc1cccc(C(=O)Nc2ccccc2C#N)c1OC`, -17.5% (inactive).
As to `CC(C)c1n[nH]c(=S)n1N`, the inhibition was 96.5% (active).
On to `CCn1c(O)c(/C=N/N=C2/C(=O)N(C)c3ccccc32)c(=O)n(CC)c1=S`, for which the inhibition is 7.05% (inactive).
To `COc1ccccc1C(=O)Nc1ccccc1N1CCN(C)CC1` belongs -4.85% (inactive); to `Cc1ccc(C(=O)CN(C)C2CCCCC2)cc1`, 12.6% (inactive); to `CCCc1cc(=O)[nH]c(SCc2ccc(C#N)cc2)n1`, -3.9% (inactive).
Turning to `COc1cc(/C=C/C(=O)N2CCc3ccccc3C2)cc(OC)c1OC`, the inhibition is -28.7% (inactive).
For `CC(=O)Oc1ccc(N(C(C)=O)S(=O)(=O)c2ccc(Cl)cc2)cc1`, the inhibition was -0.9% (inactive).
Turning to `Oc1cc2c(cc1O)CN(C(=S)NCCc1ccc(Cl)cc1)CCC2`, the inhibition is 100% (active).
Next, `O=c1cc(CN2CCN(Cc3ccccc3)CC2)nc2sccn12`: 12% (inactive).
For the compound `CC1(C)Oc2ccccc2C2CC(c3ccccc3)=NN21` (stereo not given), the inhibition is 10.8% (inactive).
Next, `Cc1ccc(NC(=O)COC(=O)C2CCC2)cc1Cl`: -5.6% (inactive); `O=C(CS(=O)(=O)c1ccccc1)Nc1ccccc1O`: -1.55% (inactive); `O=C(CSc1nnc(-c2ccncc2)n1-c1ccccc1)Nc1ccccc1`: 0.45% (inactive).
Next, `O=C(O)C1=Cc2sc3c(c2CS1)CCCC3`: 95.4% (inactive).
To `COc1ccc(Cc2nnc(SC)[nH]c2=O)cc1` belongs 10.6% (inactive).
With `CN(C(=O)CSc1cccc[n+]1[O-])C1CCCCC1`, the inhibition is 2.9% (inactive).
Next, `COc1ccc(-c2nn(-c3ccccc3)cc2/C=C\C(=O)N(C)C)cc1`: -4.25% (inactive); `Cc1ccc(OCc2n[nH]c(=S)n2C2CCCCC2)c2c1CCC2`: 70.4% (active); `Cc1cc(C)n(C(=O)C2CC=CCC2C(=O)O)n1` (stereo not given): -7.4% (inactive).
Next, `CC(C)(C)CNC(=S)NN`: -14.9% (inactive).
As for `CC1(C)CC(=O)C(Sc2ccc(Cl)cc2)=C(N2CCOCC2)C1`, the inhibition was 4.9% (inactive).
To `CCSc1nnc(SCC(=O)N2CC(=O)Nc3ccccc32)s1` belongs 12.2% (inactive); to `O=C(NCCC1=CCCCC1)Nc1ccc(Cl)cc1`, -5% (inactive).
Regarding `O=C(OCC(=O)C12CC3CC(CC(C3)C1)C2)c1cccs1`, the inhibition is 13.6% (inactive).
To `NCCCN1Cc2ccccc2C1` belongs 1.3% (inactive); to `Cc1cc2ncn(-c3ccc(S(=O)(=O)N4CCCC4)cn3)c2cc1C`, 35.2% (inactive).
`Cc1ccccc1NC(=O)NC(=O)CC#N`: the inhibition is -2.55% (inactive).
To `Cc1cc(N2CCN(c3ccccc3)CC2)n2c(nc3ccccc32)c1C#N` belongs 4.55% (inactive); to `O=C(CCCn1c(=O)oc2ccccc21)Nc1cccnc1`, -8.05% (inactive).
Next, `COc1ccc(-c2nc(CS(=O)(=O)c3ccc(F)cc3)no2)cc1OC`: -17% (inactive); `CCOC(=O)c1c(N)sc2c1CCCS2`: 70.4% (active); `O=C(CNCCCN1CCOCC1)Nc1cccc(C(F)(F)F)c1`: 14.8% (inactive).
To `CSC(=S)Nc1ccc(C)cc1` belongs -4.35% (inactive).
As for `COc1ccc(-n2c(SCC(=O)c3ccc4c(c3)NC(=O)CO4)nc3ccccc3c2=O)cc1OC`, the inhibition is -1.55% (inactive).
Next, `CC(C)CN1C(=O)C=CC1=O`: 80.8% (active); `O=C(O)CN1C(=O)/C(=C2/OC(=O)c3ccccc32)SC1=S`: 13.1% (inactive).
Turning to `Nn1c(SCC(=O)Nc2ccc(S(=O)(=O)N3CCCC3)cc2)nnc1-c1ccccc1`, the inhibition was 87.7% (active).
Next, `CNC(=O)O/N=C/c1nn(C(C)=O)cc1Br`: 2.45% (inactive); `CN(C)c1ccc(-c2ncnn2-c2ccccc2)cc1`: -9.6% (inactive); `Cc1noc(C)c1C(=O)c1c(C)[nH]n(-c2ccccc2)c1=O`: 3.5% (inactive).
Next, `COC(=O)c1cc(Cl)cc(Cl)c1O`: -95.7% (inactive).
For the compound `CC(C(=O)N1CCOCC1)C1SC(=O)NC1=O` (stereo not given), the inhibition is -3.8% (inactive).
Next, `CC(C)n1nc(C(N)=O)c2ccccc2c1=O`: 14.1% (inactive).
Next, `Cc1nc2cccc[n+]2c(-c2ccccc2)c1C`: -10.6% (inactive).
To `O=C(OCCCn1c(=O)[nH]c2ccccc21)c1ccc(S(=O)(=O)N2CCOCC2)cc1` belongs -5% (inactive); to `COCCNc1oc(COc2ccc(Br)cc2)nc1C#N`, -15% (inactive).
In the case of `CCn1c(=O)cc(SCC(=O)NC2CCCCC2)c2ccccc21`, the inhibition is -8.85% (inactive).
Next, `O=C1NC(=S)N(c2ccc(Br)cc2)C(=O)/C1=C/c1ccsc1`: 55.9% (active); `S=C(NCCc1ccc(Cl)cc1)Nc1ccccc1`: -14.1% (inactive); `C=C(C)CNC(=S)NN`: 98.5% (active).
To `CN=Cc1cc(-c2ccccc2)sc1S` belongs 95.8% (active).
As to `CCCc1cc2c(cc1N)OCO2`, the inhibition was 13.3% (inactive).
To `CC(O)CNc1nc2ccccc2n1CC(O)COCc1ccco1` (stereo not given) belongs -2.1% (inactive).
Next, `Cc1nn2c(=O)/c(=C/c3ccccc3)sc2nc1=O`: -1.65% (inactive); `CCCCN=Cc1c(O)n(-c2ccc(Cl)cc2)c(=O)[nH]c1=O`: 21.5% (inactive); `CCCCNC(=O)c1cccc(OC)c1`: -2.5% (inactive).
Next, `COC(=O)c1cccc(NC(=O)CCCN2C(=O)c3ccccc3C2=O)c1`: -11.5% (inactive).
Take `CCN(CC)c1ccc2oc(=O)c(C)nc2c1`: the inhibition was 94.8% (active).
Take `CCc1nc(NCCO)c(C#N)c2c1CCCC2`: the inhibition is -125% (inactive).
To `Cc1ccc(-n2c(SC(C)C(=O)NC(N)=O)nc3ccccc32)cc1` (stereo not given) belongs -6.15% (inactive); to `Nc1nnc(SCc2ccccc2)s1`, 38.8% (inactive).
Turning to `Cc1onc(-c2ccccc2)c1C(=O)Sc1ccc(C(F)(F)F)cn1`, the inhibition was 94.8% (active).
To `CCc1ccccc1NC(=O)CSc1nc2c(c(=O)[nH]1)CCC2` belongs 9.6% (inactive).

The values are drawn from PubChem BioAssay AID493033 (ICCB-Longwood Screening Facility, Harvard Medical School, 2011).
